Screening data (PubChem)
MITF TRPM1 HTS: activators of MITF-driven TRPM1 promoter reporter, primary screen, cell-based, SK-MEL-5, luciferase, single point | SK-MEL-5 TRPM1-promoter luciferase, 24 h; % of positive control, neutral wells = 0 | activation, % at 12.5 µM | 300,000 compounds, 0.75% hits;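 active = mean activation of at least 80% with every replicate also reaching 80%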;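 also: 0% = neutral control wells and 100% = parthenolide positive control wells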
TRPM1 prom inh: inhibitors of MITF-dependent TRPM1 promoter reporter, primary screen, cell-based, SK-MEL-5, single point, luciferase | SK-MEL-5 TRPM1 promoter luciferase, 24 h | inhibition, % at 12.5 µM | 330,000 compounds, 0.83% hits;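 active = mean inhibition across replicates of 60% or more, whatever share of single replicates reaches that level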
LGR2 antag: inhibitors of bursicon-induced LGR2 CRE-luciferase signal, primary screen, cell-based, HEK293, CRE-luciferase reporter, bursicon stimulation; Drosophila bursicon receptor LGR2 (rickets); bursicon-stimulated, 4 h; inhibition, % at 9.99 µM; 380,000 compounds, 0.35% hits; AID 720647, 2013;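 active = drop in luminescence signal, shown as inhibition above about 50% in the replicate tests, limit read from the data, passing the limit was not always enough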;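 also: agonist challenge used bursicon conditioned medium at about half maximal strength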
EBV LMP1 NFkB: EBV LMP1-driven NF-kappaB luciferase reporter inhibitors, primary screen, cell-based, luminescence, single point. LMP1-induced NF-kappaB luciferase reporter cells. inhibition, % at 12.5 µM. 350,000 compounds, 0.69% hits. AID 504558, 2011; in the data active = inhibition above about 41%;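 also: 0% = neutral control wells and 100% = reference inhibitor control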
TWEAK Fn14 block: inhibitors of TWEAK-Fn14 signaling, primary screen, luciferase reporter cells, uHTS; TWEAK-stimulated Fn14 reporter cells, luciferase luminescence, 8 h; inhibition, % at 10 µM; 360,000 compounds, 2% hits; AID 1159606, 2016; in the data active = inhibition above about 50%
TROY signal inh: inhibitors of TROY-driven NF-kB signaling, primary screen, Q293 LMP1-TROYcd cells, NF-kB luciferase, uHTS; Q293 LMP1-TROYcd NF-kB luciferase reporter, 4 h; inhibition, % at 10 µM; 360,000 compounds, 0.98% hits; AID 1347056, 2019;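 active = compounds whose plate-normalised and pattern-corrected inhibition of the luciferase reporter signal at the single screening dose is 50% or more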
* marks the source's active call; other numbers are inactive results; · = not tested or not shown. Hits are enriched below; roughly 3% of the tested compounds scored in any of these assays.

SMILES | MITF TRPM1 HTS | TRPM1 prom inh | LGR2 antag | EBV LMP1 NFkB | TWEAK Fn14 block | TROY signal inh
CSc1nsc(SCC(=O)Nc2ccc(OC(C)=O)cc2)n1 | 89* | -86 | -27 | -23 | -33 | -33
COc1ccc(S(=O)(=O)N(C)C[C@@H]2OCCCC[C@H](C)Oc3ccc(NS(=O)(=O)c4cn(C)cn4)cc3C(=O)N([C@@H](C)CO)C[C@H]2C)cc1 | · | · | -10 | · | · | ·
Cc1ccc(C(=O)NC(=S)Nc2cccnc2Cl)cc1 | 145* | -151 | 26 | -21 | 73* | 44
NC(=O)[C@@H]1CC2(CC(c3cccc(NC(=O)COc4ccc(Cl)cc4)c3)=NO2)CN1C(=O)COc1ccc(Cl)cc1 (stereo not given in full) | -21 | 24 | 15 | 20 | 82* | 46
Cc1ccc(NC(=O)c2ccc(N/N=C/c3cccc(O)c3)c([N+](=O)[O-])c2)cc1 | -78 | 78* | · | -26 | -75 | -32
NC(=O)c1cc([N+](=O)[O-])ccc1NCc1cccc2ccccc12 | 6 | -6 | -3 | 3 | -20 | -3
C[C@H](CO)N1C[C@H](C)[C@H](CN(C)S(C)(=O)=O)Oc2ccc(NS(=O)(=O)c3cn(C)cn3)cc2C1=O | · | · | -15 | · | · | ·
CN(C)CCCN(C(=O)c1ccc(S(=O)(=O)N(C)C2CCCCC2)cc1)c1nc2ccc(F)cc2s1 | -30 | 30 | -16 | -1 | -2 | -12
Cc1ccc(C(=O)OCC(=O)c2cc(C)n(CC3CCCO3)c2C)cc1 (stereo not given) | 60 | -61 | -23 | -15 | 64* | 72*
O=C(NC1CCCCC1)C12CC3CC(C1)CC(n1cncn1)(C3)C2 | 3 | -3 | 0 | 78* | 1 | -13
COc1c(-c2ccc(O)cc2)oc2cc(O)cc(O)c2c1=O | 9 | -5 | 0 | 5 | 8 | -28
N#CC(C#N)=NNc1ccc2cn[nH]c2c1 | · | · | 82* | · | 92* | 62*
C[C@H](CO)N1C[C@H](C)[C@H](CN(C)Cc2ccc(Oc3ccccc3)cc2)OCc2ccccc2-c2c(n(C)c3ccccc23)C1=O | · | · | 7 | · | · | ·
Cn1c(N)c(C(=O)CSc2nn(-c3ccccc3)c(=S)s2)c(=O)n(C)c1=O | -5 | 8 | 8 | 16 | 54* | 58*
O=C(C[C@H]1C[C@@H]2c3cc(NC(=O)C4CCC4)ccc3O[C@@H]2[C@@H](CO)O1)NCc1cccc(F)c1 | · | · | 7 | · | · | ·
CCOc1ccc(NC(=O)/C(C#N)=C/c2cn(CC(=O)O)c3ccccc23)cc1 | · | 9 | · | 16 | 92* | -3
C[C@@H]1CN([C@H](C)CO)C(=O)Cc2cc(NC(=O)Nc3ccc(F)cc3)ccc2O[C@H]1CN(C)C(=O)Nc1ccc(C(F)(F)F)cc1 | · | · | -6 | · | · | ·
CCN1/C(=C/c2ccc3cccc(C)c3[n+]2CC)Sc2ccccc21 | -71 | 72* | 31 | -3 | 1 | 42
O=c1nc2sc3ccccc3n2c(=O)n1-c1ccc(Cl)cc1 | 114* | -113 | -55 | -29 | -24 | -38
Cc1cc(C(=O)N/N=C/c2ccc3c(c2)OCO3)c(C)n1-c1ccc(F)cc1 | -1 | 5 | -19 | -6 | 3 | 50*
CCN(CC)c1ccc(/C=N/NC(=O)c2c(-c3ccccc3)noc2C)cc1 | 4 | -5 | -3 | 7 | 18 | 53*
Cc1cc(C(=O)CSc2nc3ccccc3[nH]2)c(C)n1Cc1ccco1 | 27 | -17 | -13 | -3 | 92* | 81*
O=C(Nc1cccc(NC(=O)c2cccs2)c1)c1ccc([N+](=O)[O-])o1 | -97 | 98* | 18 | -57 | 20 | 12
CC(Oc1ccc(F)cc1)C(=O)Nc1nc(-c2ccccn2)cs1 (stereo not given) | -64 | 65* | 7 | 14 | -94 | 74*
Cn1c(Oc2ccc(F)cc2)c(C=O)c2ccccc21 | -18 | 18 | 11 | 6 | 39 | 9
CCCN1C[C@H](C)[C@H](OC)CN(C)C(=O)c2ccc(NC(=O)c3ccccc3F)cc2OC[C@H]1C | · | · | -11 | · | · | ·
Cn1cnc(S(=O)(=O)N2C[C@H](O)COC[C@H]3O[C@@H](CC(=O)NCc4cc(F)cc(F)c4)CC[C@@H]32)c1 | · | · | 10 | · | · | ·
